The record followed here is PubChem BioAssay.

Assay [1] relates to XIP peptide (Xip251-270) binding. The assay is described as follows: small-molecule binders of XIP peptide, primary screen, biochemical, small-molecule microarray, fluorescence 635/667 nm, 0.1 µg/mL protein (AID 1182). Conditions: fluorescent protein binding, 635 nm, higher = more signal, called active from +8 up or from −8 down.
The next assay has as its system XIP peptide (Xip251-270). Put plainly: small-molecule binders of XIP peptide, primary screen, biochemical, small-molecule microarray, fluorescence 635/667 nm, 0.5 µg/mL protein (AID 1183). Conditions: small-molecule microarray binding, fluorescence 635 nm; higher = more signal.
The nature of assay [2]: Plasmodium falciparum growth inhibition, primary screen, strain 3D7, DAPI fluorescence, 100 nL (AID 1184).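 Also: parasites grown inside human red blood cells in medium with human serum.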 The note with it: P. falciparum 3D7 growth, 3 d, higher = more signal.
The target in assay [3] is Homeobox protein Hox-A13 (Mus musculus) (UniProt Q62424). Put plainly: inhibitors of HoxA13-DNA binding, primary screen, biochemical, fluorescence polarization, labeled oligonucleotide (AID 1185). Conditions: 15 min, higher = more signal, called active from +8 up or from −8 down. In general terms: Fluorescence polarisation rises when a labelled molecule tumbles more slowly, as on binding a larger partner.
Sequence of Homeobox protein Hox-A13 (Mus musculus) (Q62424 whole entry, looked up): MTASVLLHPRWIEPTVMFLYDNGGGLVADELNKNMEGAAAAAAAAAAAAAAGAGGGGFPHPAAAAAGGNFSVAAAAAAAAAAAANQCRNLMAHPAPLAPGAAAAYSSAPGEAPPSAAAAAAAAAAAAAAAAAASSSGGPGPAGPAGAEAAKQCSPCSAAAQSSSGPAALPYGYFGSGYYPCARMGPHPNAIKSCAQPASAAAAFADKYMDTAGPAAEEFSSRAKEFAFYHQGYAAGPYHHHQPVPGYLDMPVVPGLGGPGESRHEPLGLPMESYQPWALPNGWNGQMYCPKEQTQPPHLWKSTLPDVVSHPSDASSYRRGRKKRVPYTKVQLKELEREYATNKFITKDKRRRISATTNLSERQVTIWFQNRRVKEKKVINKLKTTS

Assay [4] is described as follows: inhibitors of hydroxyurea-induced Chk1 phosphorylation, primary screen, imaging, HeLa, phospho-Chk1 antibody, percent positive cells (AID 1186). Conditions: hydroxyurea-induced phospho-Chk1 immunofluorescence imaging, higher = more signal.
The nature of assay [5]: inhibitors of hydroxyurea-induced Chk1 phosphorylation, primary screen, imaging, HeLa, phospho-Chk1 nuclear intensity (AID 1187). The note with it: hydroxyurea-induced phospho-Chk1 immunofluorescence imaging, higher = more signal.

Activity calls are given as the source filed them. Unless noted, no rule for the calls is given here.

Turning to `O=C1OCCC/C=C\[C@H]2OC34C=CCN(c5ccc6ccccc6c5)C(=O)[C@H]3N(CCCCCCO)C(=O)[C@@H]4C12` (some centres not stated), the composite z-score is 0.346 (inactive) in assay [1] and 0.0339 with XIP peptide (Xip251-270). In addition, the z-score in assay [2] was -0.577; in assay [3] it was -5.08 (inactive); in assay [4], -0.833 (inactive); in assay [5], -0.428 (inactive).

On to `CC[C@@H]1C=C(C(=O)O)[C@H](c2ccco2)N1S(=O)(=O)c1ccc(C)cc1`, for which the results for the composite z-score (in assay [1]; in the assay on XIP peptide (Xip251-270)) were 3.88 (inactive) and -0.265, respectively. In addition, the z-score in assay [2] is -0.761; in assay [3] it was -4.78 (inactive); in assay [4], 0.186 (inactive); in assay [5] it was 0.162 (inactive).

Take `Cc1ccc(S[C@]2(C(=O)NCC(C)C)CC(=O)N(Cc3cc(C(F)(F)F)cc(C(F)(F)F)c3)[C@@H]2c2ccc(CO)cc2I)cc1`: the composite z-score was 0.861 (inactive) in assay [1] and 0.569 with XIP peptide (Xip251-270). Moreover, the z-score is -0.433 in assay [2], -2.28 (inactive) in assay [3], 0.208 (inactive) in assay [4] and 0.473 (inactive) in assay [5].

`C=CC[C@]12N=C(c3ccc(OCCCO)cc3)O[C@H]1c1ccccc1N(Cc1ccccc1)C2=O`: the figures for the composite z-score (in assay [1]; in the assay with XIP peptide (Xip251-270)) were 0.0479 (inactive) and 0.586, respectively. For the same compound, the z-score in assay [2] is -2.17; in assay [3] it was 0.196 (inactive); in assay [4], -0.241 (inactive); in assay [5], -0.197 (inactive).

Consider `CCCCCCC#C[Si](O[C@H](c1ccccc1)c1cn([C@H](CO)Cc2ccccc2)nn1)(C(C)C)C(C)C`, for which the composite z-score in assay [1] was 0.207 (inactive); in the assay on XIP peptide (Xip251-270), 0.0718. Further, the z-score in assay [2] is 0.221; in assay [3] it was -1.34 (inactive); in assay [4], -0.653 (inactive); in assay [5] it was -0.496 (inactive).

On to `COc1ccc(CCNC(=O)[C@@]2(C)c3ccccc3C(=O)N(Cc3cc(F)cc(C(F)(F)F)c3)[C@H]2c2ccc(CO)cc2)cc1`, for which the composite z-score is 0.17 (inactive) in assay [1] and 0.464 in the assay on XIP peptide (Xip251-270). In addition, the z-score in assay [2] was -1.49; in assay [3], -4.2 (inactive); in assay [4], 0.027 (inactive); in assay [5], 0.116 (inactive).

Regarding `COc1ccc(C#Cc2ccc3c(c2)[C@]2(C(=O)N3)[C@H](c3ccccc3OCCO)N3[C@H](c4ccccc4)[C@H](c4ccccc4)OC(=O)[C@H]3[C@@H]2C(=O)O)cc1`, the values for the composite z-score (in assay [1]; with XIP peptide (Xip251-270)) were 2.03 (inactive) and 0.695, respectively. The z-score in assay [2] was -1.27; in assay [3] it was -4.32 (inactive); in assay [4], -0.331 (inactive); in assay [5], -0.416 (inactive).

For `COCCCNC(=O)C1N=C(c2ccc(OCCCO)cc2)N(c2ccccc2)O1` (configuration not stated), the composite z-score in assay [1] was 1.84 (inactive); in the assay on XIP peptide (Xip251-270) it was 0.779. Further, the z-score in assay [2] is -0.572; in assay [3] it was -2.25 (inactive); in assay [4], -0.0836 (inactive); in assay [5], 0.164 (inactive).

In the case of `CC(C)(C)OC(=O)CC[C@]12N=C(c3ccc(OCCCO)cc3)O[C@H]1c1ccccc1N(CCS(=O)(=O)c1ccccc1)C2=O`, the composite z-score is 1.11 (inactive) in assay [1] and 0.781 with XIP peptide (Xip251-270). For the same compound, the z-score is -1.96 in assay [2], -2.7 (inactive) in assay [3], -0.266 (inactive) in assay [4] and -0.249 (inactive) in assay [5].

As for `COc1ccc(C(=O)O[C@H]2CC[C@]3(C)C4=C(CCC3C2(C)C)[C@]2(C)CC[C@H]([C@H](C)CCCC(C)C)[C@@]2(C)CC4)cc1` (some centres not stated), the composite z-score in assay [1] is -0.674 (inactive); with XIP peptide (Xip251-270) it was 0.0738. For the same compound, the z-score in assay [2] was 0.148; in assay [3], -1.08 (inactive); in assay [4] it was -0.975 (inactive); in assay [5] it was -1.15 (inactive).

For the compound `OC([C@@H]1CC(c2ccccc2)=NO1)[C@H]1CC(c2ccccc2)=NO1` (some centres not stated), the composite z-score in assay [1] is 0.267 (inactive); in the assay with XIP peptide (Xip251-270) it was -0.444. Besides, the z-score in assay [2] was 0.557; in assay [3] it was -0.163 (inactive); in assay [4], -0.801 (inactive); in assay [5] it was -1.25 (inactive).

`COC(=O)[C@@]1(Cc2ccccc2)[C@H]2c3cc(C(=O)N4CCCC4)n(CC4CC4)c3C[C@H]2CN1C(=O)c1ccccc1`: the composite z-score was 0.258 (inactive) in assay [1] and 0.628 in the assay with XIP peptide (Xip251-270). Moreover, the z-score was -1.79 in assay [2], -5.17 (inactive) in assay [3], 0.874 (inactive) in assay [4] and 0.76 (inactive) in assay [5].

For `COC(=O)c1c(CC[C@@H](CO)NC(=O)N[C@@H](C)Cn2cc(C3(O)CCCCC3)nn2)oc(C(C)=O)c1C(=O)OC`, the composite z-score in assay [1] is 0.946 (inactive); in the assay with XIP peptide (Xip251-270) it was 0.836. Further, the z-score in assay [2] was -2.45; in assay [3], -3.05 (inactive); in assay [4] it was 0.0032 (inactive); in assay [5] it was 0.715 (inactive).

For the compound `[N-]=[N+]=NCc1ccccc1[C@@H]1OC(c2ccc(OCCCO)cc2)=N[C@]1(CCS(=O)(=O)c1ccccc1)C(=O)NCc1ccccc1`, the values for the composite z-score (in assay [1]; in the assay with XIP peptide (Xip251-270)) were 0.212 (inactive) and 0.838, respectively. For the same compound, the z-score in assay [2] was -2.5; in assay [3], -0.438 (inactive); in assay [4] it was 0.21 (inactive); in assay [5], -0.126 (inactive).

On to `O=C1NC(=O)C2C1C=CC(C(O)C(c1ccccc1)c1ccccc1)N2Nc1ccc(Cl)cc1Cl` (configuration not stated), for which the values for the composite z-score (in assay [1]; with XIP peptide (Xip251-270)) were 0.69 (inactive) and -0.0049, respectively. The z-score in assay [2] was -0.289; in assay [3] it was -4.15 (inactive); in assay [4] it was 0.735 (inactive); in assay [5], 0.889 (inactive).

Consider `O=C1O[C@H](c2ccccc2)[C@H](c2ccccc2)N2[C@H]1[C@@H](C(=O)O)[C@]1(C(=O)Nc3ccc(C#CC4=CCCCC4)cc31)[C@H]2c1ccccc1OCCO`, for which the composite z-score in assay [1] is 0.746 (inactive); in the assay with XIP peptide (Xip251-270) it was 0.745. For the same compound, the z-score in assay [2] was -1.86; in assay [3], -2.65 (inactive); in assay [4] it was 0.144 (inactive); in assay [5], -0.0653 (inactive).

For `COC(=O)[C@@]1(Cc2ccc(OC)cc2)[C@H]2c3cc(C(=O)N4CCCC4)n(Cc4ccccc4)c3C[C@H]2CN1C(=O)c1ccccc1`, the composite z-score in assay [1] is 0.738 (inactive); in the assay on XIP peptide (Xip251-270), 0.0127. Further, the z-score is -1.5 in assay [2], -3.78 (inactive) in assay [3], 0.212 (inactive) in assay [4] and 0.07 (inactive) in assay [5].
